Results taken from PubChem BioAssay (NCATS).
Inconclusive results are not listed. Activity calls are given as the source filed them. Calls come from the whole dose curve; as a rule, active = well fitted curve in the direction sought with a large enough effect; inconclusive = small, poorly fitted or top-dose-only effect, or another doubt; inactive = no such curve, though single readings can be large; an effect the other way counts as inactive or inconclusive.

What was measured:
[1] = qHTS of pediatric cancer cell lines to identify multiple opportunities for drug repurposing: Primary screen for NB-EBc1 cells (AID 1347095); note: potency is the fitted concentration of half-maximal effect
Method in brief: (§1)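 Phenotypic viability qHTS, 48 h compound exposure, CellTiter-Glo luminescence read-out; multi-concentration dosing so that potency and efficacy derive directly from the primary screen's curves.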

[2] = qHTS of pediatric cancer cell lines to identify multiple opportunities for drug repurposing: Primary screen for U-2 OS cells (AID 1347096); note: nearly all actives have a fitted effect of over 50% in size
Method in brief: (§2)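 Viability after 48 h compound treatment at 37C, 500-1,000 cells/well, read as ATP luminescence with CellTiter-Glo. Primary screens used 11-point (MIPE, 0.78 nM-46 µM) or 8-point (NPC, 0.59 nM-46 µM) final concentrations; follow-up screens used 11-point dilutions.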

[3] = qHTS of pediatric cancer cell lines to identify multiple opportunities for drug repurposing: Primary screen for Saos-2 cells (AID 1347097); note: nearly all actives have a fitted effect of over 40% in size; note: potency is the fitted concentration of half-maximal effect
Method in brief: as §1

[4] = qHTS of pediatric cancer cell lines to identify multiple opportunities for drug repurposing: Primary screen for NB1643 cells (AID 1347099); note: nearly all actives have a fitted effect of over 50% in size; note: potency is the fitted concentration of half-maximal effect
Method in brief: as §1

[5] = qHTS of pediatric cancer cell lines to identify multiple opportunities for drug repurposing: Primary screen for LAN-5 cells (AID 1347100); note: potency is the fitted concentration of half-maximal effect
Method in brief: as §2

[6] = qHTS of pediatric cancer cell lines to identify multiple opportunities for drug repurposing: Primary screen for Rh18 cells (AID 1347102); note: nearly all actives have a fitted effect of over 65% in size; note: potency is the fitted concentration of half-maximal effect
Method in brief: as §2

[7] = qHTS of pediatric cancer cell lines to identify multiple opportunities for drug repurposing: Primary screen for RD cells (AID 1347104); note: nearly all actives have a fitted effect of over 55% in size; note: potency is the fitted concentration of half-maximal effect
Method in brief: as §1

[8] = qHTS of pediatric cancer cell lines to identify multiple opportunities for drug repurposing: Primary screen for SK-N-SH cells (AID 1347098); note: nearly all actives have a fitted effect of over 65% in size; note: potency is the fitted concentration of half-maximal effect
Method in brief: (§3)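 Cells (500-1,000/well) rested 5 h, then received compounds for 48 h; metabolically active cells were measured by CellTiter-Glo luminescence. Final concentrations spanned up to 46 µM (MIPE, 11-point) or 0.59 nM-46 µM (NPC, 8-point) in primary screens, 11-point in follow-ups.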

[9] = qHTS of pediatric cancer cell lines to identify multiple opportunities for drug repurposing: Primary screen for BT-12 cells (AID 1347101); note: nearly all actives have a fitted effect of over 25% in size; note: potency is the fitted concentration of half-maximal effect
Method in brief: as §3

[10] = qHTS of pediatric cancer cell lines to identify multiple opportunities for drug repurposing: Primary screen for OHS-50 cells (AID 1347103); note: nearly all actives have a fitted effect of over 40% in size; note: potency is the fitted concentration of half-maximal effect
Method in brief: as §3

Measured: Potency

C[C@@H](Cc1cc2c(c(C(N)=O)c1)N(CCCO)CC2)NCCOc1ccccc1OCC(F)(F)F
not listed: [8] | [9] | [10]
inactive: all other assays above

COc1cc(C(=O)NC2CCN(C)CC2)ccc1Nc1ncc2c(n1)N(C1CCCC1)CCC(=O)N2C(C)C
active: [1] 0.662 µM | [8] 6.07 µM | [4] 3.72 µM | [5] 1.18 µM | [9] 21.7 µM | [6] 18.7 µM | [10] 3.43 µM | [7] 20.9 µM
inactive: [2]

CN(N=O)C(=O)N[C@H]1C(O)OC(CO)[C@@H](O)[C@H]1O (some centres not stated)
not listed: [4] | [8]
inactive: all other assays above

N#Cc1cc(NC(=O)Nc2nnc(-c3ccncc3)s2)ccc1-c1cn[nH]c1
not listed: [4] | [8]
inactive: all other assays above

CCN(C(=O)c1c(O)c2c(Cl)cccc2n(C)c1=O)c1ccccc1
not listed: [3] | [9]
inactive: all other assays above

CCCCCCCCCCCC(CC1OC(=O)C1CCCCCC)OC(=O)C(CC(C)C)NC=O (configuration not stated)
inactive: [2] | [5] | [9] | [6] | [7]
active: [1] 18.7 µM | [3] 14.8 µM

COc1ccnc2[nH]cc(C(=O)C(=O)N3CCN(C(=O)c4ccccc4)C[C@@H]3C)c12
not listed: [4] | [7] | [8]
inactive: all other assays above

C[C@](Cc1c[nH]c2ccccc12)(NC(=O)OC1C2CC3CC(C2)CC1C3)C(=O)NC[C@H](NC(=O)CCC(=O)O)c1ccccc1 (some centres not stated)
inactive: [1] | [2] | [3] | [6] | [10] | [7]

C#CCC(Cc1cnc2nc(N)nc(N)c2n1)c1ccc(C(=O)N[C@@H](CCC(=O)O)C(=O)O)cc1 (some centres not stated)
active: [1] 0.372 µM | [9] 0.0485 µM | [10] 0.109 µM | [7] 0.0743 µM
inactive: [2] | [3] | [6]
